Bioassay records deposited in PubChem by National Center for Advancing Translational Sciences (NCATS).
PINK1 expr mod: changes PINK1 expression; PINK1 immunofluorescence, high-content cytometry, 24 h; Potency, µM (series often up to 76.6 µM), hits mostly activators; 410,000 compounds, 0.2% hits; active = well fitted activation curve with a large enough effect; inconclusive = small, poorly fitted or top-dose-only effect; cell line not stated here; also: nearly all actives have a fitted effect of over 65% in size
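Compound titrations (5 concentrations, 24 h) on a stable cell line; DMSO and CCCP controls. Endpoint: fixed-cell PINK1 immunofluorescence with mitochondrial, cell and nuclear markers, scanned by microplate cytometer.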
ATXN2 expr inh: ATXN2 expression inhibition; HEK-293 ATXN2-luciferase reporter, luminescence, 24 h; Potency, µM (doses to about 57 µM), actives largely listed as inhibitors; 360,000 compounds, 0.72% hits; AID 1745845; also: nearly all actives have a fitted effect of over 55% in size
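ATXN2-luciferase reporter cells (luciferase flanked by upstream and downstream ATXN2 gene portions) were treated 24 h at 37 °C with compounds at up to 57 uM. SteadyGlo luminescence gave expression; GF-AFC fluorescence gave viability.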
MCF10A rereplic: induces DNA re-replication in MCF 10a normal breast cells; Potency, µM (titrated, usually from 46.1 µM), actives largely listed as activators; 350,000 compounds, 2.9% hits; MCF 10A DNA re-replication, Hoechst nuclear intensity, 48 h; also: nearly all actives have a fitted effect of over 50% in size
IL-1B inflam inh: blocks inflammasome-driven IL-1 beta release. THP-1 LPS/ATP IL-1B secretion, AlphaLISA, 16 h; active compounds read low. 360,000 compounds, 4.7% hits. activity change, % at 57.5 µM. AID 743279; in the data active = activity change below about -50%; inconclusive = mostly about -30% to -49%
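THP-1 cells pretreated 1 hr with compounds (up to 57.5 uM final), then stimulated with LPS (250 ng/mL final) plus ATP (1.25 mM final); secreted IL-1B measured by AlphaLISA after 16 hr, decreased signal indicating inhibition.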
ATXN viability: reduces viability in counter-screen for ATXN expression inhibitors. S2 cells (HEK-293 line with an ATXN2-luciferase reporter) viability, CellTiter-Fluor protease fluorescence, 24 h. Potency, µM (highest dose often 56.7 µM), actives largely listed as cytotoxic. 400,000 compounds, 0.49% hits; also: nearly all actives have a fitted effect of over 40% in size
SW480 rereplic: DNA re-replication induction in SW480 cells. 340,000 compounds, 1.8% hits. SW480 DNA re-replication, Hoechst DNA content imaging, 48 h. Potency, µM (titrated, usually from 46.1 µM), hits mostly activators; also: nearly all actives have a fitted effect of over 55% in size
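Image-based read-out: total Hoechst fluorescence of nuclei (405 nm excitation, 500-530 nm emission), with hits raising the fraction of high-intensity nuclei. SW480 colon cells incubated 48 hr with compounds at 37 C.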
Large screens that a line does not name were inactive; ! = not confirmed by another sample. Hits are enriched below; roughly 7.1% of the tested compounds scored in any of these assays. Unless noted, calls follow the shape of the dose curve; as a rule, active = well fitted curve in the direction sought with a large enough effect; inconclusive = small, poorly fitted or top-dose-only effect, or another doubt; inactive = no such curve, though single readings can be large; an effect the other way counts as inactive or inconclusive.

CCOC(=O)/C=C/C(=O)Nc1ccc(S(=O)(=O)N(C)c2ccccc2)cc1	ATXN2 expr inh inconclusive, MCF10A rereplic inconclusive, IL-1B inflam inh -110
CCN(CC)CCC(c1ccc2c(c1)OCO2)c1c(OC)cc(OC)c2ccc(=O)oc12 (configuration not stated)	ATXN viability 10µM
CC(=O)N(c1onc(C)c1C)S(=O)(=O)c1ccc(N)cc1	none (no result: PINK1 expr mod, MCF10A rereplic, IL-1B inflam inh, SW480 rereplic)
COc1cc(/C=C2/C(=O)ON=C2c2ccccc2)ccc1O	MCF10A rereplic inconclusive, IL-1B inflam inh -105, ATXN viability inconclusive, SW480 rereplic inconclusive
c1csc(-c2nnc(N3CCCCCC3)c3ccccc23)c1	MCF10A rereplic inconclusive
CCn1c(-c2ccccc2F)nc2cc(NC(C)=O)cc(C(=O)N3CCCCC3c3nccn3C)c21 (configuration not stated)	none (no result: ATXN2 expr inh, MCF10A rereplic, IL-1B inflam inh, SW480 rereplic)
COc1ccccc1C1CN(CCNC(=O)[C@@H]2CSC(=O)N2)Cc2ccccc2O1 (some centres not stated)	none (no result: ATXN2 expr inh, MCF10A rereplic, IL-1B inflam inh, SW480 rereplic)
COc1ccc(S(=O)(=O)NCCc2csc3nc(-c4cccc(C)c4)nn23)cc1F	none (no result: ATXN2 expr inh, MCF10A rereplic, IL-1B inflam inh, ATXN viability, SW480 rereplic)
c1csc(-c2cc(N3CCCCC3)c3ccccc3n2)c1	MCF10A rereplic 20.6µM
CCN1CCN(Cc2ccc(NC(=O)c3ccc(C)c(NC(=O)C(=O)c4c[nH]c5ccccc45)c3)cc2C(F)(F)F)CC1	ATXN2 expr inh 14.1µM!, MCF10A rereplic 23.1µM, IL-1B inflam inh -106.2, ATXN viability 14.1µM, SW480 rereplic inconclusive
Cc1cccc(Nc2nc(N)c([N+](=O)[O-])c(N3CCCC(C)C3)n2)c1 (configuration not stated)	ATXN2 expr inh inconclusive, MCF10A rereplic inconclusive, IL-1B inflam inh -103, ATXN viability inconclusive, SW480 rereplic inconclusive
CCSc1cc(C)nc2c(-c3ccc(Cl)cc3)c(C)nn12	MCF10A rereplic 15µM, SW480 rereplic 18µM
CCc1ccc(OCCNc2cc(N3CCNC(C)C3)ccc2[N+](=O)[O-])cc1 (configuration not stated)	ATXN2 expr inh inconclusive, MCF10A rereplic inconclusive, IL-1B inflam inh -67
CC(C)(C)c1ccc(C(=O)NC2CCN(Cc3ccccc3)CC2)cc1	SW480 rereplic 16µM
CCn1cc2c(n1)-c1c(oc(C(=O)Nc3cccc(C)c3C)c1C)CC2	none (no result: ATXN2 expr inh, MCF10A rereplic, IL-1B inflam inh, ATXN viability, SW480 rereplic)
CCN(C(=O)c1cn(-c2cccc(OC)c2)c(=O)c2ccccc12)c1ccccc1C	none (no result: ATXN2 expr inh, MCF10A rereplic, IL-1B inflam inh, ATXN viability, SW480 rereplic)
Cc1cc(C)n(-c2nc3ccccc3nc2Nc2ccc3c(c2)OCO3)n1	MCF10A rereplic 16.4µM
CC(C)(c1ccccc1)c1ccc(OCCCN2CCNCC2)cc1	MCF10A rereplic inconclusive, IL-1B inflam inh -80, ATXN viability inconclusive, SW480 rereplic inconclusive
O=C(NCc1nnc2c3ccccc3c(-c3ccccc3)nn12)c1ccc(Cl)cc1	MCF10A rereplic inconclusive, IL-1B inflam inh -97 (no result: ATXN2 expr inh, ATXN viability)
CC(=O)c1cc(-c2ccc(F)cc2)n(CCC(=O)Nc2nc3ccc(C)cc3s2)c1C	none (no result: ATXN2 expr inh, MCF10A rereplic, IL-1B inflam inh, ATXN viability, SW480 rereplic)
Cc1nc2nc(NCc3ccc(Br)cc3)[nH]n2c(=O)c1Cc1ccccc1	none (no result: MCF10A rereplic, IL-1B inflam inh, SW480 rereplic)
C=CC(=O)Nc1ccc(N(C)c2ccnc(Nc3ccc(N4CCN(C)CC4)cc3)n2)cc1	MCF10A rereplic inconclusive, IL-1B inflam inh -77.2, ATXN viability 14.1µM, SW480 rereplic inconclusive
C[C@H](O)[C@@H]1C(=O)N2C(C(=O)O)=C(S[C@@H]3CN[C@H](CNS(N)(=O)=O)C3)[C@@H](C)[C@@H]12	none (no result: PINK1 expr mod, MCF10A rereplic, IL-1B inflam inh, ATXN viability, SW480 rereplic)
Cc1cc(Nc2ccc3c(c2)OCCO3)c2cccc(C)c2n1	IL-1B inflam inh -94, ATXN viability inconclusive
N#Cc1ccccc1OCCCN1CCC(C(O)(c2ccccc2)c2ccccc2)CC1	ATXN2 expr inh inconclusive, IL-1B inflam inh inconclusive, ATXN viability inconclusive (no result: MCF10A rereplic, SW480 rereplic)
CC(C)C(C)NC(=O)CN1C(=O)NC(c2ccccc2)(c2ccccc2)C1=O (configuration not stated)	IL-1B inflam inh -67, ATXN viability inconclusive
CC1CCCCN1C(=O)COC(=O)/C=C/c1ccc2ccccc2n1 (configuration not stated)	MCF10A rereplic inconclusive, IL-1B inflam inh -54.2, ATXN viability inconclusive, SW480 rereplic inconclusive (no result: ATXN2 expr inh)
Cc1ccc(/C=N/Nc2ccc(C(=O)O)cc2)o1	SW480 rereplic inconclusive (no result: ATXN2 expr inh)
Cc1ccc(C(=O)N2c3ccccc3Sc3ccccc32)cc1	none (no result: MCF10A rereplic, SW480 rereplic)
CCCCN(C)c1nnc(NC(=O)Nc2cccc(C(C)=O)c2)s1	none (no result: MCF10A rereplic, IL-1B inflam inh, SW480 rereplic)
